Laboratory results taken from the supplement of paper PMC7765376.
The full ranking holds about 1,500 compounds; the median of “Excess HSA synergy score (sum over dose matrix of excess over highest single agent)” is about 43, and the lowest 2% start at about -900. This is one part of a sample in which the lowest values are shown more often than they occur.

System: PEO-1
Assay: Excess HSA synergy score (sum over dose matrix of excess over highest single agent) (score (summed % response)); higher = less synergy / more antagonism (negative = synergy)
Conditions: 72 h; read-out: viability/apoptosis luminescence (CellTiter-Glo or Caspase3-Glo / not stated per table); matrix design: 6x6, 5-fold dilutions (primary screen)

Row | Structure (SMILES) | Excess HSA synergy score
1 | NC(=O)c1ccc(N(C(N)=O)c2c(F)cccc2F)nc1-c1ccc(F)cc1F + CC[C@H](NC(=O)[C@H](C)NC)C(=O)N1C[C@@H](O)C[C@H]1Cc1c(-c2[nH]c3cc(F)ccc3c2C[C@@H]2C[C@H](O)CN2C(=O)[C@H](CC)NC(=O)[C@H](C)NC)[nH]c2cc(F)ccc12 [Birinapant] | 69.1
2 | C=CCNc1c(O)cc2c(O)c1C[C@@H](C)C[C@H](OC)[C@H](O)[C@@H](C)/C=C(\C)[C@H](OC(N)=O)[C@@H](OC)/C=C\C=C(/C)C(=O)N2 [Retaspimycin] + CC[C@H](NC(=O)[C@H](C)NC)C(=O)N1C[C@@H](O)C[C@H]1Cc1c(-c2[nH]c3cc(F)ccc3c2C[C@@H]2C[C@H](O)CN2C(=O)[C@H](CC)NC(=O)[C@H](C)NC)[nH]c2cc(F)ccc12 [Birinapant] | -10.7
3 | Cc1cccc(Nc2nc(-c3ccncc3)cs2)c1 + CC[C@H](NC(=O)[C@H](C)NC)C(=O)N1C[C@@H](O)C[C@H]1Cc1c(-c2[nH]c3cc(F)ccc3c2C[C@@H]2C[C@H](O)CN2C(=O)[C@H](CC)NC(=O)[C@H](C)NC)[nH]c2cc(F)ccc12 [Birinapant] | 69.4
4 | COc1cc(F)c(C(C)C)cc1-c1ccc(C(F)(F)F)cc1CN1C(=O)O[C@H](c2cc(C(F)(F)F)cc(C(F)(F)F)c2)[C@@H]1C [Anacetrapib] + CC[C@H](NC(=O)[C@H](C)NC)C(=O)N1C[C@@H](O)C[C@H]1Cc1c(-c2[nH]c3cc(F)ccc3c2C[C@@H]2C[C@H](O)CN2C(=O)[C@H](CC)NC(=O)[C@H](C)NC)[nH]c2cc(F)ccc12 [Birinapant] | -71.8
5 | CC(=O)O/N=C1/C(=C2/C(=O)Nc3cc(Br)ccc32)Nc2ccccc21 [6-Bromoindirubin-3'-acetoxime] + CC[C@H](NC(=O)[C@H](C)NC)C(=O)N1C[C@@H](O)C[C@H]1Cc1c(-c2[nH]c3cc(F)ccc3c2C[C@@H]2C[C@H](O)CN2C(=O)[C@H](CC)NC(=O)[C@H](C)NC)[nH]c2cc(F)ccc12 [Birinapant] | 131
6 | Cc1ccc(C(=O)N(CCCN)[C@@H](c2nc3cc(Cl)ccc3c(=O)n2Cc2ccccc2)C(C)C)cc1 [Ispinesib] + CC[C@H](NC(=O)[C@H](C)NC)C(=O)N1C[C@@H](O)C[C@H]1Cc1c(-c2[nH]c3cc(F)ccc3c2C[C@@H]2C[C@H](O)CN2C(=O)[C@H](CC)NC(=O)[C@H](C)NC)[nH]c2cc(F)ccc12 [Birinapant] | -86.8
7 | CN(C)c1ccc(C(=C2C=CC(=[N+](C)C)C=C2)c2ccc(N(C)C)cc2)cc1 [Methylrosaniline chloride] + CC[C@H](NC(=O)[C@H](C)NC)C(=O)N1C[C@@H](O)C[C@H]1Cc1c(-c2[nH]c3cc(F)ccc3c2C[C@@H]2C[C@H](O)CN2C(=O)[C@H](CC)NC(=O)[C@H](C)NC)[nH]c2cc(F)ccc12 [Birinapant] | -147
8 | CCS(=O)(=O)N1CC(CC#N)(n2cc(-c3ncnc4[nH]ccc34)cn2)C1 [Baricitinib] + CC[C@H](NC(=O)[C@H](C)NC)C(=O)N1C[C@@H](O)C[C@H]1Cc1c(-c2[nH]c3cc(F)ccc3c2C[C@@H]2C[C@H](O)CN2C(=O)[C@H](CC)NC(=O)[C@H](C)NC)[nH]c2cc(F)ccc12 [Birinapant] | 48.3
9 | COc1ccc(C2=N[C@@H](c3ccc(Cl)cc3)[C@@H](c3ccc(Cl)cc3)N2C(=O)N2CCNC(=O)C2)c(OC(C)C)c1 [Nutlin-3] + CC[C@H](NC(=O)[C@H](C)NC)C(=O)N1C[C@@H](O)C[C@H]1Cc1c(-c2[nH]c3cc(F)ccc3c2C[C@@H]2C[C@H](O)CN2C(=O)[C@H](CC)NC(=O)[C@H](C)NC)[nH]c2cc(F)ccc12 [Birinapant] | 264
10 | Cn1cnc(N)c2ncnc1-2 [3-Methyladenine] + CC[C@H](NC(=O)[C@H](C)NC)C(=O)N1C[C@@H](O)C[C@H]1Cc1c(-c2[nH]c3cc(F)ccc3c2C[C@@H]2C[C@H](O)CN2C(=O)[C@H](CC)NC(=O)[C@H](C)NC)[nH]c2cc(F)ccc12 [Birinapant] | 238
11 | C[C@@]12C[C@@]3(O)O[C@@H](O1)[C@]1(COC(=O)c4ccccc4)[C@H]3C[C@@]12O[C@@H]1O[C@H](CO)[C@@H](O)[C@H](O)[C@H]1O [Paeoniflorin] + CC[C@H](NC(=O)[C@H](C)NC)C(=O)N1C[C@@H](O)C[C@H]1Cc1c(-c2[nH]c3cc(F)ccc3c2C[C@@H]2C[C@H](O)CN2C(=O)[C@H](CC)NC(=O)[C@H](C)NC)[nH]c2cc(F)ccc12 [Birinapant] | 211
12 | Nc1nccc(-c2ccc3noc(-c4ccc(Cl)cc4)c3c2)n1 [Pim 1 Inhibitor 2] + CC[C@H](NC(=O)[C@H](C)NC)C(=O)N1C[C@@H](O)C[C@H]1Cc1c(-c2[nH]c3cc(F)ccc3c2C[C@@H]2C[C@H](O)CN2C(=O)[C@H](CC)NC(=O)[C@H](C)NC)[nH]c2cc(F)ccc12 [Birinapant] | 12.2
13 | N#CC(c1ccnc(OCc2ccc(CN3CCOCC3)cc2)n1)c1nc2ccccc2s1 (stereo not given) + CC[C@H](NC(=O)[C@H](C)NC)C(=O)N1C[C@@H](O)C[C@H]1Cc1c(-c2[nH]c3cc(F)ccc3c2C[C@@H]2C[C@H](O)CN2C(=O)[C@H](CC)NC(=O)[C@H](C)NC)[nH]c2cc(F)ccc12 [Birinapant] | 104
14 | NC(=O)Nc1cc(-c2cccc(F)c2)sc1C(=O)N[C@H]1CCCNC1 + CC[C@H](NC(=O)[C@H](C)NC)C(=O)N1C[C@@H](O)C[C@H]1Cc1c(-c2[nH]c3cc(F)ccc3c2C[C@@H]2C[C@H](O)CN2C(=O)[C@H](CC)NC(=O)[C@H](C)NC)[nH]c2cc(F)ccc12 [Birinapant] | 119
15 | COc1ccc(C(=O)CC2(O)C(=O)Nc3c(Cl)ccc(Cl)c32)cc1 (stereo not given) + CC[C@H](NC(=O)[C@H](C)NC)C(=O)N1C[C@@H](O)C[C@H]1Cc1c(-c2[nH]c3cc(F)ccc3c2C[C@@H]2C[C@H](O)CN2C(=O)[C@H](CC)NC(=O)[C@H](C)NC)[nH]c2cc(F)ccc12 [Birinapant] | 27
